Source: PubChem
The list is not random: actives were taken first. Their share in the collection is about 0.86%.
FEN1 inh: qHTS Assay for the Inhibitors of Human Flap endonuclease 1 (FEN1); P39748; 0.35% of 390,000 active; Recombinant FEN1 flap cleavage, fluorescence, 15 min; AID 588795, 2011; Potency, µM (doses to about 114 µM), for inactives: top-dose activity change, negative = inhibition, most hits filed as inhibitors; further: nearly all actives have a fitted effect of over 65% in size
Target sequence (P39748 whole entry, looked up): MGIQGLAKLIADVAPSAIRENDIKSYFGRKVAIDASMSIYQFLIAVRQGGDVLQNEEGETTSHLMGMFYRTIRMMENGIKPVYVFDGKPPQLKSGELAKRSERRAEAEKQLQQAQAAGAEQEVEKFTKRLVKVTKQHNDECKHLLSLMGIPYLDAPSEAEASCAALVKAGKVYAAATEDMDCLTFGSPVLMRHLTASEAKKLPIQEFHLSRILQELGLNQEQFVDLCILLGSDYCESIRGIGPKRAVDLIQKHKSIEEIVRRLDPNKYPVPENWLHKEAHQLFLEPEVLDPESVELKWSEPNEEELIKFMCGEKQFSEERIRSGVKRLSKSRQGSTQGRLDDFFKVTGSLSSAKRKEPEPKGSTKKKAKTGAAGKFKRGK
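With each library titrated from low to high concentration, compounds met 10 nM FEN1 for 15 min at room temperature before 50 nM substrate was added; readings at 0 and 15 min fed four-parameter Hill curve fits.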
GLS inhibitor: qHTS for Inhibitors of Glutaminase (GLS) | GLS enzymatic activity, qHTS titration | Potency, µM (doses to about 45.5 µM), for the others: at the highest dose activity change, negative = inhibition, most hits filed as inhibitors | 0.21% of 410,000 active
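Assay buffer: 45 mM KH2PO4 pH 8.2, 0.02% Tween-20. hKGA acts on L-glutamine (1 mM solution added); product glutamate is reported by an oxidase/peroxidase Amplex Red coupling, with fluorescence taken at baseline and 30 min.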
Tb PGK inh: qHTS Assay to Find Inhibitors of Phosphoglycerate Kinase; Phosphoglycerate kinase, glycosomal (Trypanosoma brucei brucei), P07378; PGK/GAPDH coupled, Kinase-Glo luminescence, 60 min; Potency, µM (series often up to 57.5 µM), without a hit: top-dose activity change, negative = inhibition, most hits filed as inhibitors; 0.043% of 380,000 active; AID 602233, 2012; further: nearly all actives have a fitted effect of over 60% in size
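Recombinant glycosomal PGK reaction used 1,3-bisphosphoglycerate generated in-well by GAPDH (100nM final) in 100mM TEA pH 7.6, 5mM MgCl2, 0.01% Tween-20. After 60 minutes at room temperature, ATP was read by Kinase-Glo Plus luminescence end-point.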
RECQ1 inh-1: qHTS Assay for Inhibitors of RecQ-Like Dna Helicase 1 (RECQ1); ATP-dependent DNA helicase Q1 (Homo sapiens), P46063; RECQ1 DNA unwinding, red fluorescence kinetic read; Potency, µM (titrated, usually from 57.3 µM), without a hit: at the top dose activity, negative = inhibition, usual class: inhibitors; 0.54% of 240,000 active;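 further: plate controls were vehicle for no effect and no enzyme for full effect; nearly all actives have a fitted effect of over 30% in size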
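RECQ1T1 50 nM; forked duplex (20 bp + 30-nt ss tails) 200 nM, ATP 2 mM final; pH 8.0, 2 mM MgCl2, 2.5 ug/ml poly(dI-dC); 15 min compound preincubation; discontinuous kinetic read over 2 h at RT.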
APE1 inh: qHTS Assay for Inhibitors of the Human Apurinic/apyrimidinic Endonuclease 1 (APE1) | recombinant APE1, TAMRA/BHQ-2 abasic DNA cleavage fluorescence | 0.35% of 350,000 active | Potency, µM (series often up to 65.8 µM), for the others: at the top dose activity change, negative = inhibition, most hits filed as inhibitors | DNA repair nuclease/redox regulator APEX1 (Homo sapiens), P27695 | AID 2517, 2012;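 further: plate controls were vehicle for no effect and reference inhibitor for full effect; nearly all actives have a fitted effect of over 55% in size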
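Quantitative HTS: incision of a TAMRA/BHQ-2 double-stranded substrate bearing a tetrahydrofuran abasic site by 0.75 nM APE1 raises fluorescence. Substrate 50 nM final, added after 15 min compound preincubation at room temperature; progress as third-minus-first kinetic read difference.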
BLM helicase inh: qHTS Assay for Inhibitors of Bloom's syndrome helicase (BLM); 0.2% of 350,000 active; recombinant BLM DNA unwinding, fluorescence dequenching; RecQ-like DNA helicase BLM (Homo sapiens), P54132; Potency, µM (highest dose often 56.1 µM), for inactives: at the top dose activity change, negative = inhibition, hits mostly inhibitors;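 further: plate controls were vehicle for no effect and no enzyme for full effect; nearly all actives have a fitted effect of over 35% in size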
RECQ1 inh conf: Confirmation qHTS Assay for Inhibitors of RecQ-Like Dna Helicase 1 (RECQ1); shares compounds with RECQ1 inh-1; RECQ1 helicase DNA unwinding, fluorescence; Potency, µM (highest dose often 229 µM), without a hit: top-dose activity change, negative = inhibition, actives largely listed as inhibitors; 28% of 610 active; further: nearly all actives have a fitted effect of over 45% in size
RECQ1 ADP FP: Counterscreen for RECQ1 Inhibitors: ADP Fluorescence Polarization Displacement Assay | shares compounds with RECQ1 inh-1 | ADP fluorescence polarization displacement counterscreen | Potency, µM (series often up to 228 µM), inactives show top-dose activity change, negative = inhibition, usual class: inhibitors | 27% of 530 active; further: nearly all actives have a fitted effect of over 45% in size
RECQ1 inh-2: Confirmation qHTS Assay for Inhibitors of RecQ-Like Dna Helicase 1 (RECQ1) - Round 2 Cherry Picks | shares compounds with RECQ1 inh-1 | recombinant RECQ1 DNA unwinding, red fluorescence | Potency, µM (top dose mostly 119 µM), for inactives: at the highest dose activity, negative = inhibition, usual class: inhibitors | 15% of 1,100 active | AID 504841, 2011; further: nearly all actives have a fitted effect of over 50% in size
* hit, by the source's call; i = inactive; ? = inconclusive; . = no result shown; [ ] = another dose, or the depositor's remark. The call rests on the fitted dose curve; in most records, active means well fitted curve in the direction sought with a large enough effect; inconclusive means small, poorly fitted or top-dose-only effect, or another doubt; inactive means no such curve, though single readings can be large; an effect the other way counts as inactive or inconclusive. Unless noted, on the % scale 0 is the no-effect control and ±100 the full control effect; potency means the concentration at half of the fitted maximal effect.

SMILES | FEN1 inh | GLS inhibitor | Tb PGK inh | RECQ1 inh-1 | APE1 inh | BLM helicase inh | RECQ1 inh-2 | others
N#CC1=C(SCC(=O)c2cc3ccccc3oc2=O)NC(=O)C(C#N)C12CCCC2 (stereo unspecified) | 1.2% | 12.9% | -6.5% | ? | ? | -16.0% | -8.1%
Cc1ccc(-c2nc3c(c(=O)[nH]c(=O)n3Cc3ccccc3)n2C)o1 | 1.1% | -9.1% | 5.1% | 14.1µM* | 22.4µM* | ? | ? | RECQ1 inh conf=?
Nc1nn2cc(-c3ccc(Br)cc3)nc2c2ccccc12 | ? | 2.4% | -11.3% | ? | 5.6% | -13.1% | ?
CCCCS(=O)(=O)N[C@@H](Cc1ccc(OCCCCC2CCNCC2)cc1)C(=O)O | . | 1.6% | . | . | . | . | .
COc1cc2ccccc2cc1C(=O)NC(=S)Nc1cccc(C(=O)O)c1 | ? | 10.9% | -17.7% | ? | ? | ? | 25.1µM*
COc1ccc(C(=O)Nc2ccc(S(=O)(=O)N3CCCC3)cc2)cc1 | 2.9% | -7.5% | -7.2% | i | -7.9% | -4.1% | .
Clc1ccc(C2=NCCN2)cc1 | 19.8% | 2.3% | -8.1% | ? | 3.2% | 1.8% | 2.1%
CC[C@@H]([C@H](C)O)n1ncn(-c2ccc(N3CCN(c4ccc(OCC5CO[C@@](Cn6cncn6)(c6ccc(F)cc6F)C5)cc4)CC3)cc2)c1=O (stereo partly specified) | . | 2.7% | . | . | . | . | .
Cc1cc2nc3ccc(=[N+](C)C)cc-3sc2cc1N | 22.4µM* | -4.1% | -28.7% | 15.8µM* | ? | 15.8µM* | 15.8µM* | RECQ1 inh conf=3.55µM*;RECQ1 ADP FP=7.08µM*
Cc1ccc(NC(=O)C2CCN(S(=O)(=O)c3c(C)noc3/C=C/c3ccco3)CC2)nc1 | -9.6% | -0.6% | -2.0% | 35.5µM* | -5.0% | -4.6% | -11.0%
Cc1ccc(CCNC(=O)c2sc3nc4n(c(=O)c3c2C)CCCC4)cc1 | 2.0% | 0.4% | 3.9% | . | . | -2.2% | .
O=C(CSc1n[nH]c(-c2ccc(S(=O)(=O)N3CCCCC3)cc2)n1)Nc1nccs1 | -14.1% | 4.8% | i | i | ? | -6.1% | . | RECQ1 inh conf=-6.4%;RECQ1 ADP FP=25.1%
Cc1ccc(/C=C(\CCC(=O)O)c2nc3ccccc3s2)cc1[N+](=O)[O-] | -11.1% | 5.2% | -7.4% | -4.4% | 1.8% | -3.8% | .
CC(C)c1ccc(Nc2nc(Nc3ccc(Cl)cc3)nc(N3CCOCC3)n2)cc1 | -15.6% | . | . | . | . | . | . | RECQ1 inh conf=-14.2%[69.1 µM]
Cc1nn(-c2ccccc2)c2nc(-c3ccco3)cc(C(=O)O)c12 | ? | 7.08µM* | -23.5% | 28.2µM* | ? | 24.9% | -23.3%
COC(=O)c1cc2sccc2n1Cc1nc(-c2ccc(OC)cc2)oc1C | 5.8% | 3.8% | -13.7%[11.5 µM] | i | 18.1% | -7.9% | .
